Measured values reported in PubChem BioAssay AID1903 (Southern Research Specialized Biocontainment Screening …, 2009).
The whole screen tested about 310,000 compounds, of which about 1,200 (0.39%) were called active. These entries were drawn from the full list. Results with a measured potency or affinity are listed apart. Unmarked numbers belong to inactive results. How the calls were made is not given here.

Each compound was assayed against Large T antigen (Simian virus 40) (UniProt P03070) (assay: TAg ATPase/helicase activity blockers – biochemical (AID 1903)). Settings: SV40 large T antigen ATPase/helicase inhibition assay; at 20 µM; hits give high values.
Sequence of Large T antigen (Simian virus 40) (P03070 whole entry, looked up): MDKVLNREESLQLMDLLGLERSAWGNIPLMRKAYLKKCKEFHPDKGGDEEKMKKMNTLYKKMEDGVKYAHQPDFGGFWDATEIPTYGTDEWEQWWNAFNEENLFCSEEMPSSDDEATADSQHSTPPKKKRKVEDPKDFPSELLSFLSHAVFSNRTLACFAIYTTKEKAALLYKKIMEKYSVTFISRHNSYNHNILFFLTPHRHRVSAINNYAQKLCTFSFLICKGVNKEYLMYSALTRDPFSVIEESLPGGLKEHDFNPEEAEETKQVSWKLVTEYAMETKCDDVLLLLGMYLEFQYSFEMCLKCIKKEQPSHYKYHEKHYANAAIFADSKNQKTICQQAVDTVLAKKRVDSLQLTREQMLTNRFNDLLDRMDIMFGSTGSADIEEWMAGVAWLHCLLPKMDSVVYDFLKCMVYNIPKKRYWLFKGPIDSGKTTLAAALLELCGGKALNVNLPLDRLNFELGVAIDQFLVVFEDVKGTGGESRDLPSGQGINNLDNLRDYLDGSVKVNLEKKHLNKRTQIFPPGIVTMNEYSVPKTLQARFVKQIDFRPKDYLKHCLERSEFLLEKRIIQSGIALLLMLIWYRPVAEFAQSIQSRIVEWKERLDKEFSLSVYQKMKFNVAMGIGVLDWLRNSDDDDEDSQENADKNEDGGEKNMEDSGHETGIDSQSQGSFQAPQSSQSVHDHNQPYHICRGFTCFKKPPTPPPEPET
`OC(COc1c(F)cc(Br)cc1F)CN1CCOCC1` (stereo not given) was tested, and the inhibition was 2.96%. For `O=C(CNC(=O)[C@@H]1Cc2ccccc2CN1)Nc1ccc2c(c1)OCCO2`, the inhibition was 10.2%. For `Cc1ccc2nc(/C(C#N)=C/c3ccc(-c4ccccc4C(=O)O)o3)[nH]c2c1`, the inhibition was 24%. In the case of `Cc1ccc2c(nc3s/c(=C\c4ccc(-c5ccccc5C(=O)O)o4)c(=O)n32)c1C`, the inhibition is reported as 21.4%. Compound `C/C=C/c1ccc(OCC(=O)O)c(OC)c1` has an inhibition of 10.3%. Work on `CC1=C(C#N)c2nc(N)c(C#N)c(C)c2/C1=C\c1ccc(C)cc1` yielded an inhibition of 12.2%. With `COc1cc(/C=C2/C(=N)N3C(c4ccccc4)=CSC3=NC2=O)ccc1OCC(=O)O` the inhibition was 31%. `CCOc1cc(-c2c(C)c(C)nc(N)c2C#N)ccc1O` showed an inhibition of 17.1%. Compound `C/C=C/c1ccc(OCC(=O)OCC)c(OC)c1` has an inhibition of 10.1%. In the case of `COCCCNC(=O)/C(C#N)=C/c1ccc(OCC(=O)O)c(OC)c1`, the inhibition is reported as 34.6%. `Cc1c(C(=O)Nc2ccccc2F)sc2ncn(CC(=O)N3CCCCC3)c(=O)c12` gave an inhibition of 7.79%. `Brc1cccc(/C=N/Nc2nc(N3CCCCC3)nc(N3CCCCC3)n2)c1` gave an inhibition of 3.51%. With `CCOC(=O)c1ccccc1NC(=S)N1CCN(C2CCCCC2)CC1` the inhibition was 7.91%. Compound `Cc1ccc2cccc(Oc3ncnc4scc(-c5ccc(Cl)cc5)c34)c2n1` has an inhibition of 25.5%. Compound `O=S(=O)(NCc1ccccn1)c1ccccn1` has an inhibition of 9.8%. With `CCn1cc(C(=O)N2CCN(c3ccccc3)CC2)c(=O)c2cc(S(=O)(=O)N3CCOCC3)ccc21` the inhibition was 4.92%. `CCOc1ccc(Br)cc1S(=O)(=O)Nc1cccnc1` showed an inhibition of 11.2%. `O=C(NCCc1ccccn1)C1CC(=O)N(Cc2ccccc2Cl)C1` (stereo not given) gave an inhibition of 15.4%. `Brc1ccccc1-n1nnc(-c2cccnc2)n1` was tested, and the inhibition was 12.4%. `CCCCN(C(=N)N1CCCCC1)c1nc(C)c([N+](=O)[O-])c(=O)[nH]1` was tested, and the inhibition was 9.69%. In the case of `Nc1cc(=O)[nH]c(SCC(=O)NNC(=O)Cc2ccccc2)n1`, the inhibition is reported as 10.8%. Compound `O=c1[nH]c(NC2CCCCC2)c([N+](=O)[O-])c(=O)[nH]1` has an inhibition of 4.57%. In the case of `S=C1Cc2ccccc2C(c2ccc(Cl)cc2)N1` (stereo not given), the inhibition is reported as 2.33%. Compound `CCCCn1nnnc1SCC(=O)Nc1ccc(C)cc1` has an inhibition of -2.62%. For `CCn1c(SCC(=O)Nc2ccc(F)cc2)nnc1C1CC1`, the inhibition was 3.39%. `Cc1ccc(NC(=O)CSc2nnc(C)c(=O)n2N)cc1` gave an inhibition of 14.2%. For `CCn1nnnc1SCC(=O)Nc1ccc(N(C)C)cc1`, the inhibition was 37.7%. `CCc1ccc(NC(=O)CSc2nnc(-c3cnccn3)n2C)cc1` gave an inhibition of 14.9%. Work on `Cc1ccc(NC(=O)CSc2nnc(-c3cnccn3)n2C)cc1C` yielded an inhibition of 29.7%. For `CC(=O)Nc1ccc(NC(=O)CSc2nnc(C)c(=O)n2N)cc1`, the inhibition was 12.1%. With `CCn1c(SCC(=O)Nc2ccc(NC(C)=O)cc2)nnc1C1CC1` the inhibition was 12.8%. `O=C(CSc1ccc(-c2cccc([N+](=O)[O-])c2)nn1)NCc1ccccc1` was tested, and the inhibition was 11.8%. `CCCc1cc(=O)oc2cc(OC3CCCCC3=O)ccc12` (stereo not given) gave an inhibition of 18.5%. Compound `O=C(O)COc1ccc2c(c1)OCCO2` has an inhibition of -3.88%. Compound `CCOC(=O)c1sc2nc(CC(=O)OC)nc(NCCN(CC)CC)c2c1C` has an inhibition of 28.4%. `COc1ccc(NC(=O)CSc2nnc(-c3ccco3)c(-c3ccco3)n2)cc1OC` gave an inhibition of 26.9%. Compound `Cc1cccc(NC(=O)CSc2nnc(-c3ccco3)c(-c3ccco3)n2)c1` has an inhibition of 35%. `COC(=O)/C=C1/C(=O)N/C(=N\c2nc(C)cc(C)n2)N1c1ccc(OC)cc1` showed an inhibition of 3.13%. `CC(=O)Nc1ccc(/C=N/NC(=O)c2cccc(S(=O)(=O)N3CCOCC3)c2)cc1` gave an inhibition of 8.56%. `COc1cc(/C=N/NC(=O)c2cccc(S(=O)(=O)N3CCCC3)c2)cc(OC)c1O` was tested, and the inhibition was 37.9%. `CCOc1cc(/C=N/NC(=O)c2cccc(S(=O)(=O)N3CCCC3)c2)ccc1OCC(=O)N(C)C` showed an inhibition of 0.99%. Work on `O=C(N/N=C/c1cccnc1)c1cccc(S(=O)(=O)N2CCCC2)c1` yielded an inhibition of 17.7%. Work on `COc1cc(/C=N/NC(=O)c2cccc(S(=O)(=O)N3CCCCC3)c2)cc(Br)c1O` yielded an inhibition of 10.6%. Work on `O=C(N/N=C/c1ccccn1)c1cccc(S(=O)(=O)N2CCCC2)c1` yielded an inhibition of 9.14%. In the case of `C/C(CC(=O)NC1CCCCCC1)=N\NC(=O)c1cnccn1`, the inhibition is reported as 0.37%. Compound `COC(CNC(=O)C(=O)Nc1cc2c3c(c1)CCN3C(=O)CC2)OC` has an inhibition of 6.3%. Work on `COc1ccc(Cn2c(=O)[nH]c3cc(C(=O)NC4CCN(Cc5ccccc5)CC4)ccc32)cc1` yielded an inhibition of 1.67%. `COc1ccc(C(CNC(=O)COc2ccc(F)cc2Br)N2CCCC2)cc1` (stereo not given) showed an inhibition of 5.54%. `O=c1nc2n(c3cccc(Cl)c13)CCCCC2` gave an inhibition of 5.2%. `Cn1c(=O)n(CC(N)=O)c(=O)c2c1nc1n2CCCN1Cc1ccccc1` showed an inhibition of 5.61%. Work on `CC(C)(C)C(=O)NC(=S)Nc1ccccc1F` yielded an inhibition of 0.75%. `CCOC(=O)c1ccc(N2N=C(C)/C(=C/C=C/c3ccco3)C2=O)cc1` gave an inhibition of 21%. `CC1=NN(c2ccccc2)C(=O)/C1=C/C=C/c1ccccc1` showed an inhibition of 9.74%. With `CC1=NN(c2ccccc2)C(=O)/C1=C\C=C\c1ccccc1` the inhibition was 19.4%. In the case of `O=C(/C=C/c1ccco1)Nc1cc(Cl)ccc1C(=O)O`, the inhibition is reported as 21.9%. `CC1=NN(c2ccc(Cl)c(C(=O)O)c2)C(=O)C1` was tested, and the inhibition was 27.9%. `CC1=NN(c2ccc(C(=O)OC(C)C)cc2)C(=O)/C1=C\C=C\c1ccco1` showed an inhibition of 12.7%. Compound `COC(=O)c1cc(NC(=O)Cn2c(=O)cnc3ccccc32)cc(C(=O)OC)c1` has an inhibition of 24%. Work on `CCCCc1c(O)nc(SCC(=O)NC(C)(C)C)n(-c2ccccc2C)c1=O` yielded an inhibition of 0.223%. With `Cc1ccc(NC(=O)c2oc3ccccc3c2NC(=O)C2CC2)cc1` the inhibition was 12.7%. For `Cc1cc(NC(=O)/C=C\C(=O)O)c([N+](=O)[O-])cc1C`, the inhibition was 9.88%. `CCCn1c(N)c(C(=O)CSc2n[nH]c(-c3ccc(C)cc3)n2)c(=O)[nH]c1=O` showed an inhibition of 8.37%. `CC(C)C[C@H]1CN=C(Nc2ccccc2)N1CCCC1CCCC1` gave an inhibition of 16.4%. `Oc1ccc(/C=N\Nc2nncc(-c3ccccc3)n2)cc1` gave an inhibition of 28.1%. In the case of `O=c1[nH]c(=O)c2nnc(N/N=C/c3ccccc3F)nc2[nH]1`, the inhibition is reported as 11.5%. With `CC(C)C(NS(=O)(=O)c1cccc2nsnc12)C(=O)Nc1nc2ccc(Cl)cc2s1` (stereo not given) the inhibition was 1.74%. In the case of `COc1ccc(S(=O)(=O)Nc2c(C(=O)O)[nH]c3ccccc23)cc1`, the inhibition is reported as 11.7%. `COc1ccc(N2C(=O)NC(=O)C2=O)cc1` showed an inhibition of 1.84%. In the case of `Nc1nc(Nc2ccccc2Cl)cc(=O)[nH]1`, the inhibition is reported as 10.8%. `COCn1c(-c2ccc(OC)c(OC)c2)nc2ccccc21` gave an inhibition of 3.62%. With `O=C1CS/C(=N\N=C\c2ccco2)N1c1ccccc1` the inhibition was 31.1%. `COc1ccc2cc(S(=O)(=O)n3cnc(C)c3)ccc2c1` showed an inhibition of 3.48%. Work on `CCN(CC)c1ccc(/C=N/NC(=O)CN2CCCc3ccccc32)cc1` yielded an inhibition of 13.9%. Compound `CNC(=S)N1CCN(c2cccc(OC)c2)CC1` has an inhibition of -1.1%. For `CCN1CCN(C(=O)NC2CC(=O)N(c3ccc(OC)cc3)C2)CC1` (stereo not given), the inhibition was 24.6%. With `COc1ccc(N2CCN(C(=S)Nc3ccccc3)CC2)cc1` the inhibition was 17.3%. `COc1ccc(N2CC(NC(=O)N3CCN(c4ccccc4)CC3)CC2=O)cc1` (stereo not given) showed an inhibition of 21.7%. Work on `CCC(Sc1nc(N)c(NC(=O)c2ccc(OC)cc2)c(=O)[nH]1)C(=O)O` (stereo not given) yielded an inhibition of 7.11%. `Cc1cc(NC(=O)CSc2nc(N)c(NC(=O)c3ccc(F)c(F)c3)c(=O)[nH]2)no1` gave an inhibition of 5.69%. Work on `N#CC(C#N)=C1c2cc(S(N)(=O)=O)ccc2-c2ccc(S(N)(=O)=O)cc21` yielded an inhibition of 3.73%. In the case of `N=C1/C(=C\c2ccc(OCc3ccccc3)cc2)C(=O)N=C2SC(N3CCCC3)=NN12`, the inhibition is reported as 10.7%. With `O=c1[nH]c(CSc2nnc(-c3ccccc3)n2-c2ccccc2)nc2ccccc12` the inhibition was 3.3%. Compound `COc1cccc(C(=O)NCC(=O)N2CCC3(CC2)NCCc2[nH]cnc23)c1OC` has an inhibition of 28.6%. `O=C(CSc1nc(-c2ccco2)cc(C(F)(F)F)n1)Nc1ccccc1C(F)(F)F` gave an inhibition of 13.3%. `O=C(O)C1CC(=O)N(c2ccc(OCc3c(F)cccc3Cl)cc2)C1` (stereo not given) was tested, and the inhibition was 1.79%. With `Cc1ccc(-c2oc3ncnc(N)c3c2-c2ccc(C)cc2)cc1` the inhibition was 5.86%. Compound `COc1ccc(-c2oc3ncnc(N)c3c2-c2ccccc2)cc1` has an inhibition of 5.94%. Compound `Cc1cc(NC(=O)CSc2nc3ccccc3n2CC(=O)N2CCC(C)CC2)no1` has an inhibition of -5.11%. In the case of `NC1=NC(=O)C2(COC(c3ccncc3)OC2)S1` (stereo not given), the inhibition is reported as 3.62%. With `CC(C)CSc1nc2ccccc2n1CC(=O)O` the inhibition was 9.25%. Work on `CC(=O)N1C(=O)N(C(C)=O)C2C1N(C(C)=O)C(=O)N2C(C)=O` (stereo not given) yielded an inhibition of 5.35%. Compound `O=C1CCCN=C(Nc2ccc(F)c(Cl)c2)S1` has an inhibition of 9.56%. `CN1CCN(/C=C2\SC(=S)NC2=O)CC1` showed an inhibition of 5.4%. For `CN1C(=O)/C(=C\C=C2/CCCN2C)N(C)C1=S`, the inhibition was 17.1%. For `COc1ccc(-c2cc(C(=O)Nc3cccc(Cl)c3)no2)cc1`, the inhibition was 7.5%.
